The supplement of paper PMC10849652
The full data set covers some 8,800 targets. This sample favours those with a hit. About 0.5% of all pairs of compound and target were hits. Values without a mark were called inactive.

What was measured:
Assay in all cases: log2 fold change, soluble protein after heating vs DMSO (PISA); higher = thermal stabilisation; K562 lysate, 10 uM; active = over 0.2 and 3.5 SD of the protein, either way, in both replicates (recomputed)
vemurafenib = compound: CCCS(=O)(=O)Nc1ccc(F)c(C(=O)c2c[nH]c3ncc(-c4ccc(Cl)cc4)cc23)c1F [vemurafenib]
How it was run: (§1)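 Following dounce homogenisation of K562 pellets in PBS pH 7.4 with 1 mM MgCl2, crude extract at 1 mg/mL protein was incubated for 30 min with 10 μM compound. Aliquots were then heated for 3 min over 48°C-58°C and pooled, NP-40 was added to 0.5% at 4°C, and soluble protein was recovered as the supernatant at 21,000xg for 90 min. Channel-sum-equalised TMTpro 16plex LC-MS/MS quantified this protein. Each value, from duplicates, is a log-two fold change in thermal stability relative to solvent controls.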

[1] = compound: CCCS(=O)(=O)Nc1ccc(F)c(C(=O)c2c[nH]c3ncc(Cl)cc23)c1F
How it was run: as §1

barasertib = compound: CCN(CCCOc1ccc2c(Nc3cc(CC(=O)Nc4cccc(F)c4)[nH]n3)ncnc2c1)CCOP(=O)(O)O [barasertib]
How it was run: as §1

[2] = compound: CC[C@@H]1C(=O)N(C)c2cnc(Nc3ccc(C(=O)NC4CCN(C)CC4)cc3OC)nc2N1C1CCCC1
How it was run: as §1

volasertib = compound: CC[C@@H]1C(=O)N(C)c2cnc(Nc3ccc(C(=O)N[C@H]4CC[C@H](N5CCN(CC6CC6)CC5)CC4)cc3OC)nc2N1C(C)C [volasertib]
How it was run: as §1

[3] = compound: CCn1c(C(=O)N(C2CC2)C2CC2)cc2c3c(ncn3C)c(Nc3cc(C)n(C)n3)nc21
How it was run: as §1

[4] = compound: CCn1cc(-c2ccnc3[nH]c(-c4cccc(CN(C)C)c4)cc23)c(-c2ccc(NC(=O)N(C)C)cc2)n1
How it was run: as §1

[5] = compound: CN1CCC(CNc2ccc3ncc(-c4cccc(OC(F)(F)F)c4)n3n2)CC1
How it was run: as §1

saracatinib = compound: CN1CCN(CCOc2cc(OC3CCOCC3)c3c(Nc4c(Cl)ccc5c4OCO5)ncnc3c2)CC1 [saracatinib]
How it was run: as §1

sotrastaurin = compound: CN1CCN(c2nc(C3=C(c4c[nH]c5ccccc45)C(=O)NC3=O)c3ccccc3n2)CC1 [sotrastaurin]
How it was run: as §1

alvocidib = compound: CN1CC[C@H](c2c(O)cc(O)c3c(=O)cc(-c4ccccc4Cl)oc23)[C@H](O)C1 [alvocidib]
How it was run: as §1

Tubastatin A = compound: CN1CCc2c(c3ccccc3n2Cc2ccc(C(=O)NO)cc2)C1 [Tubastatin A]
How it was run: as §1

[6] = compound: CNC(=O)C1=CC=CC=C1NC2=NC(=NC=C2Cl)NC3=C(C=C(C=C3)N4CCOCC4)OC
How it was run: as §1

defactinib = compound: CNC(=O)c1ccc(Nc2ncc(C(F)(F)F)c(NCc3nccnc3N(C)S(C)(=O)=O)n2)cc1 [defactinib]
How it was run: as §1

[7] = compound: CNc1nc(-c2ccc3c(N)n[nH]c3c2)cc(N2C[C@@H](C(=O)NC3CCCCC3)CC[C@H]2C)n1
How it was run: as §1

encorafenib = compound: COC(=O)N[C@@H](C)CNc1nccc(-c2cn(C(C)C)nc2-c2cc(Cl)cc(NS(C)(=O)=O)c2F)n1 [encorafenib]
How it was run: as §1

[8] = compound: COC(=O)[C@H](CCSC)NC(=O)C1=C(C=C(C=C1)NC[C@H](CS)N)C2=CC=CC=C2
How it was run: as §1

alisertib = compound: COc1cc(Nc2ncc3c(n2)-c2ccc(Cl)cc2C(c2c(F)cccc2OC)=NC3)ccc1C(=O)O [alisertib]
How it was run: as §1

[9] = compound: COc1cc2nc(-c3cc(F)ccc3O)nc(N[C@@H]3CNC[C@H]3C(C)(C)O)c2cc1OC
How it was run: as §1

gefitinib = compound: COc1cc2ncnc(Nc3ccc(F)c(Cl)c3)c2cc1OCCCN1CCOCC1 [gefitinib]
How it was run: as §1

UniProt P28676, sequence (P28676 whole entry, looked up): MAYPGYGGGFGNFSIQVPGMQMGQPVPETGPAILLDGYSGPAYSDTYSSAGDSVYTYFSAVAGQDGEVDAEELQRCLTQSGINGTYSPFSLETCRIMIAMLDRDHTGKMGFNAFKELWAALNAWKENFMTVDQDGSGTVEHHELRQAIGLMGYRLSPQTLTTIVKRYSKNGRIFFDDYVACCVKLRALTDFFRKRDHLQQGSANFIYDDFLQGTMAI
UniProt Q8TEQ6, sequence (Q8TEQ6 whole entry, looked up): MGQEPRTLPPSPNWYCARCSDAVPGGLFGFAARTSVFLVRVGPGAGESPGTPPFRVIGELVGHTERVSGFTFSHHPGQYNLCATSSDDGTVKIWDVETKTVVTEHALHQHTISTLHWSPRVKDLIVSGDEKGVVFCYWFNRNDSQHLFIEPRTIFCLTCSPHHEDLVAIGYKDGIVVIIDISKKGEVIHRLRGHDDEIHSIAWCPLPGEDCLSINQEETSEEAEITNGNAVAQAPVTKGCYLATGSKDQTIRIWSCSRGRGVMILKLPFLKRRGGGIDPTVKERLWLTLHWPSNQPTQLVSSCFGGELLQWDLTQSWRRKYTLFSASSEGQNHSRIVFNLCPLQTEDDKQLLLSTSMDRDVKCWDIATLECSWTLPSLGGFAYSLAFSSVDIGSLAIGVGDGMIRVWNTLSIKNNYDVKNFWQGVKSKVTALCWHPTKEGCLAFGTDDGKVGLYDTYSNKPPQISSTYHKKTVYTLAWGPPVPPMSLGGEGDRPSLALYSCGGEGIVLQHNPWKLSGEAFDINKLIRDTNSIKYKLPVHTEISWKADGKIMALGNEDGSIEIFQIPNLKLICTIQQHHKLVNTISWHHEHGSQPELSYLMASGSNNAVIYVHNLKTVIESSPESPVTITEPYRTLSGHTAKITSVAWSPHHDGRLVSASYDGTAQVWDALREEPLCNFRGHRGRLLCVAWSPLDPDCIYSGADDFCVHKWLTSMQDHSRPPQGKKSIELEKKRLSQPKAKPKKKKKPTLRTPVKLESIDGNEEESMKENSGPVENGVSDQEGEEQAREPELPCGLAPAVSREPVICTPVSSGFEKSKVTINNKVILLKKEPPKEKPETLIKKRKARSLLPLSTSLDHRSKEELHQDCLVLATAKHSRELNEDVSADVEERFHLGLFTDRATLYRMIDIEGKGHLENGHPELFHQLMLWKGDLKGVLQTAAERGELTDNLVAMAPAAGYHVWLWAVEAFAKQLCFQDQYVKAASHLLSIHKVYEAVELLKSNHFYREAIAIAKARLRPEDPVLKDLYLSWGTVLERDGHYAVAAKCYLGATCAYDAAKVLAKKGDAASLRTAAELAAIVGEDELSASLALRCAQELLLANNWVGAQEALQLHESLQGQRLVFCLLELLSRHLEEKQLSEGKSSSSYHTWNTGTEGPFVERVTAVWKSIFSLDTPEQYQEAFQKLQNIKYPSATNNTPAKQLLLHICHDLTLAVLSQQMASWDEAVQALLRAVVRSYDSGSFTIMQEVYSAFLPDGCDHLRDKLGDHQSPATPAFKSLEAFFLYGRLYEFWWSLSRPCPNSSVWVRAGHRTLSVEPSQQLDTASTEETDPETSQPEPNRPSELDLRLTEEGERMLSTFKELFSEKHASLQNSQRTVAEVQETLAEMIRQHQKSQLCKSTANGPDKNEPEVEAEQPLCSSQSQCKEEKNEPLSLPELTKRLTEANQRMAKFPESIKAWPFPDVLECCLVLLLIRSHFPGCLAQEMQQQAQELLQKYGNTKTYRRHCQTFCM
UniProt Q9HCG7, sequence (Q9HCG7 whole entry, looked up): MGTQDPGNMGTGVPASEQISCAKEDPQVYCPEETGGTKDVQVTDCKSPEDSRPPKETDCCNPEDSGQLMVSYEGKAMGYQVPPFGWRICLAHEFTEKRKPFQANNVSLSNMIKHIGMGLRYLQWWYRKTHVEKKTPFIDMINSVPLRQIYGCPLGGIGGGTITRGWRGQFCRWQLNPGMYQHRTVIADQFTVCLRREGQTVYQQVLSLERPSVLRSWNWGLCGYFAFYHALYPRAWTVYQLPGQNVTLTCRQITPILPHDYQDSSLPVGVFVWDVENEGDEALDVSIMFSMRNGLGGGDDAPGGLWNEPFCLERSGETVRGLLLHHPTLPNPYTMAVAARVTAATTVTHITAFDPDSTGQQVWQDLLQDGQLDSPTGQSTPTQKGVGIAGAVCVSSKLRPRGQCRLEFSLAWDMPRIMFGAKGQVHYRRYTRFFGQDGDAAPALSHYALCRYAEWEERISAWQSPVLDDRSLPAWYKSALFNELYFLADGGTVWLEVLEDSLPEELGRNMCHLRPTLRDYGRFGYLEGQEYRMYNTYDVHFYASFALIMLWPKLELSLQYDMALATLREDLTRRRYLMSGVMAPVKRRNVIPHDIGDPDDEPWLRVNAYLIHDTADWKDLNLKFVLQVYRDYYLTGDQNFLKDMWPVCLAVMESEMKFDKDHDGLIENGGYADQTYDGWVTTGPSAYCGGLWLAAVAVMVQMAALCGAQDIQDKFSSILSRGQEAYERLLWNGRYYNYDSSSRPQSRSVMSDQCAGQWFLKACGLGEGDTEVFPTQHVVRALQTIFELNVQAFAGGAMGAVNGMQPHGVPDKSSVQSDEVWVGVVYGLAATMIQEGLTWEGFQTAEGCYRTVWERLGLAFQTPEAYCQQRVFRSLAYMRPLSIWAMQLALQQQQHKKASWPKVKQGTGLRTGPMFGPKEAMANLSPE
UniProt P04406, sequence (P04406 whole entry, looked up): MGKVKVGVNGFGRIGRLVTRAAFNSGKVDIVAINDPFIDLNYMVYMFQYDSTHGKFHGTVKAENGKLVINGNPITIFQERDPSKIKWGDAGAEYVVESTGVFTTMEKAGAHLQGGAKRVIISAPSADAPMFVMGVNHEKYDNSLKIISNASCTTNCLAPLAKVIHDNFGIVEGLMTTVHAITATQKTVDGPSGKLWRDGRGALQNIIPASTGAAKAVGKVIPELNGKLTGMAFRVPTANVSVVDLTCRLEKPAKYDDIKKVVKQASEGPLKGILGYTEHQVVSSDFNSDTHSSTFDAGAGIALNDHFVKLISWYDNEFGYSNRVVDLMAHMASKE
UniProt Q9NRW4, sequence (Q9NRW4 whole entry, looked up): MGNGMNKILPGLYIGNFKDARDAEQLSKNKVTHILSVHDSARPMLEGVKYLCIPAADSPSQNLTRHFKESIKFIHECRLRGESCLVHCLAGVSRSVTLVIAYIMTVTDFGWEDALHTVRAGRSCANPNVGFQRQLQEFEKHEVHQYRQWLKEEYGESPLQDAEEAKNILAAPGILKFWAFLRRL
UniProt Q9P0K8, sequence (Q9P0K8 whole entry, looked up): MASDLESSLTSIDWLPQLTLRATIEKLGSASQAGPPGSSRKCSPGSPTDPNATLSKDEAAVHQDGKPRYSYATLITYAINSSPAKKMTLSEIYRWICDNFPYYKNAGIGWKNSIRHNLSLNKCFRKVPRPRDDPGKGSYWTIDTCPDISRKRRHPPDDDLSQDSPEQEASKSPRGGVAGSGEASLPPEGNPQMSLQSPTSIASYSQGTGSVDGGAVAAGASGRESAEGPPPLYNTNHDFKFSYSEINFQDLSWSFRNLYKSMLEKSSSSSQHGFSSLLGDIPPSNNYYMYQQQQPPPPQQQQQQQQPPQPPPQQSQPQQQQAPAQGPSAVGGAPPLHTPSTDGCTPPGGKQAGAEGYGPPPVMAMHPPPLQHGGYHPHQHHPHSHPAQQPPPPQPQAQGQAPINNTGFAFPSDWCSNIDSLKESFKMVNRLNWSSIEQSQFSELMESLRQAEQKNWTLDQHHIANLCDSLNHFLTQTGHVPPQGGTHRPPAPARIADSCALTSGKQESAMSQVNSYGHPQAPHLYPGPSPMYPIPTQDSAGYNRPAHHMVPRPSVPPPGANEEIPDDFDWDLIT
UniProt Q13011, sequence (Q13011 whole entry, looked up): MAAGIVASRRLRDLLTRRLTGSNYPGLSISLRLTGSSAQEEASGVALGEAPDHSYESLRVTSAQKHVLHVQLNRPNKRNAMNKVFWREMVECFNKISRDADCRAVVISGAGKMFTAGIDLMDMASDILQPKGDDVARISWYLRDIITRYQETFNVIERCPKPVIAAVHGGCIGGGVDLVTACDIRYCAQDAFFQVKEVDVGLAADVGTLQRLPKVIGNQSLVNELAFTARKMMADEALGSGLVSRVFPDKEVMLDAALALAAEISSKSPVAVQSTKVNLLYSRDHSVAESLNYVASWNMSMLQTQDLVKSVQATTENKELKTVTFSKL
UniProt P11474, sequence (P11474 whole entry, looked up): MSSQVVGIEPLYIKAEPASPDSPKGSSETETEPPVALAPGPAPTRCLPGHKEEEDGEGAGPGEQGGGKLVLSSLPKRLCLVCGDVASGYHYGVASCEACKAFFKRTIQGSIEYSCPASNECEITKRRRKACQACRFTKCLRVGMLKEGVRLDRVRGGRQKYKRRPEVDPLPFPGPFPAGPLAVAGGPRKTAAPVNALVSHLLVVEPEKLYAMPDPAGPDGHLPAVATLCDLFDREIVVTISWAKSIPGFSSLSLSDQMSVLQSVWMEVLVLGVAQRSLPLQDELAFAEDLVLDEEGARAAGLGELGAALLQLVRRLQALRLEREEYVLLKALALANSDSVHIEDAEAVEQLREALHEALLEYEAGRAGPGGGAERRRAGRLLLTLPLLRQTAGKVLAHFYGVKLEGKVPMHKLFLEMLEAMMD
UniProt Q9H790, sequence (Q9H790 whole entry, looked up): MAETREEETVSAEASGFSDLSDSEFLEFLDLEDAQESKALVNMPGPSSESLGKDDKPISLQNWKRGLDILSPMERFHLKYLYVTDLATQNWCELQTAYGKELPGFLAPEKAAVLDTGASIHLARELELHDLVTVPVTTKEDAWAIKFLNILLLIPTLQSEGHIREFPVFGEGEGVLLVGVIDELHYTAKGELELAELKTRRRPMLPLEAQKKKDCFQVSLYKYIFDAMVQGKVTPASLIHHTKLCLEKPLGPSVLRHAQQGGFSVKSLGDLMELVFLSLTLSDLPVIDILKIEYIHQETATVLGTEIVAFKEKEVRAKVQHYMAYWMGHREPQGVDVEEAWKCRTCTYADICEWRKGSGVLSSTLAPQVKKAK

Target | log2 fold change (vemurafenib) | log2 fold change [1] | log2 fold change (barasertib) | log2 fold change [2] | log2 fold change (volasertib) | log2 fold change [3] | log2 fold change [4] | log2 fold change [5] | log2 fold change (saracatinib) | log2 fold change (sotrastaurin) | log2 fold change (alvocidib) | log2 fold change (Tubastatin A) | log2 fold change [6] | log2 fold change (defactinib) | log2 fold change [7] | log2 fold change (encorafenib) | log2 fold change [8] | log2 fold change (alisertib) | log2 fold change [9] | log2 fold change (gefitinib)
GAPDH (UniProt P04406) | -0.031 | 0.002 | -0.016 | -0.006 | -0.002 | -0.009 | 0.042 | -0.032 | 0 | -0.01 | 0.01 | 0.046 | 0 | 0.012 | 0.018 | -0.045 | -0.006 | -0.039 | -0.001 | -0.026
FBXO30 (UniProt Q8TB52) | -0.065 | 0.02 | 0.015 | -0.026 | -0.042 | 0.009 | 0.208 | -0.115 | -0.015 | -0.013 | 0.066 | -0.106 | 0.03 | 0.042 | -0.091 | 0.036 | 0.1 | -0.014 | -0.006 | 0.029
FPGT (UniProt O14772) | -0.008 | 0.011 | 0.048 | -0.064 | -0.018 | 0.008 | 0.415 (active) | -0.054 | 0.017 | -0.001 | 0.031 | -0.111 | -0.011 | 0.008 | -0.02 | 0.011 | 0.058 | 0.002 | 0.002 | 0.013
FANCD2 isoform 1 (UniProt Q9BXW9) | 0.067 | 0.053 | 0.04 | 0.14 | -0.045 | 0.017 | -0.135 | 0.02 | 0.016 | -0.029 | 0 | -0.082 | -0.001 | -0.044 | 0.147 | -0.059 | 0.096 | 0.001 | 0.023 | 0.009
GEMIN5 (UniProt Q8TEQ6) | 0.006 | 0.008 | 0.004 | -0.085 | -0.069 | 0.066 | -0.052 | -0.061 | 0.018 | 0.015 | 0.023 | -0.21 | 0.027 | 0.031 | -0.007 | 0.011 | 0.057 | 0.014 | -0.019 | -0.032
ECH1 (UniProt Q13011) | -0.003 | -0.025 | -0.008 | -0.019 | 0.041 | -0.007 | -0.07 | 0.348 (active) | -0.047 | 0.608 (active) | 0.017 | 0.309 (active) | -0.028 | 0.004 | -0.004 | -0.033 | -0.024 | -0.01 | 0.047 | -0.001
FAT2 (UniProt Q9NYQ8) | 0.213 | 0.19 | -0.001 | 0.016 | -0.097 | 0.089 | -0.487 | 0.248 | – | 0.125 | -0.214 | -0.083 | -0.123 | -0.034 | – | -0.092 | 0.104 | -0.023 | 0.043 | 0.013
ESRRA (UniProt P11474) | 0.058 | 0.005 | 0.041 | 0.03 | -0.075 | -0.039 | 0.569 (active) | -0.283 | -0.055 | 0.053 | 0.167 | -0.169 | 0.033 | -0.086 | -0.04 | 0.048 | -0.072 | -0.045 | -0.029 | 0.07
GAA (UniProt P10253) | 0.068 | -0.101 | -0.063 | -0.006 | 0.015 | -0.021 | 0.122 | 0.027 | – | -0.039 | -0.006 | 0.098 | -0.047 | -0.513 (active) | – | 0.097 | -0.15 | -0.117 | 0.089 | -0.043
FYN (UniProt P06241) | -0.036 | -0.01 | 0.065 | -0.351 | 0.046 | 0.033 | 0.048 | 0.22 | – | 0.023 | -0.078 | 0.03 | -0.009 | 0.038 | -0.069 | 0.092 | -0.121 | – | 0.005 | –
ELAVL4 (UniProt P26378) | -0.045 | 0.035 | – | -0.119 | -0.038 | 0.054 | -0.006 | 0.029 | -0.052 | 0 | 0.019 | -0.125 | 0.036 | -0.007 | -0.003 | 0.003 | 0.211 | 0.136 | -0.031 | 0.056
ESRRB isoform 1 (UniProt O95718) | – | – | -0.004 | – | – | -0.118 | 0.242 | -0.127 | – | – | 0.233 | -0.269 | -0.011 | – | – | – | – | – | – | –
FMNL2 isoform 3 (UniProt Q96PY5) | – | 0.022 | – | – | -0.013 | -0.103 | – | – | 0.04 | 0.08 | – | 0.108 | 0.011 | – | 0.044 | – | – | 0.073 | 0.119 | 0.241
FOXJ2 (UniProt Q9P0K8) | – | – | -0.049 | -0.149 | – | 0.1 | -0.062 | -0.071 | -0.101 | – | 0.006 | -0.114 | 0.021 | – | 0.053 | -0.081 | 0.022 | -0.308 | – | 0.057
DTL (UniProt Q9NZJ0) | -0.007 | – | 0.044 | – | – | 0.02 | 0.065 | -0.034 | -0.1 | -0.03 | -0.008 | -0.072 | -0.003 | 0.071 | -0.092 | – | – | -0.038 | – | 0.043
FNDC3A (UniProt Q9Y2H6) | – | – | – | – | – | 0.044 | -0.451 | 0.138 | – | -0.113 | -0.017 | -0.237 | 0.014 | – | – | – | – | -0.141 | – | -0.214
EXO5 (UniProt Q9H790) | – | – | 0.111 | – | – | -0.022 | – | – | – | 0.128 | – | 0.018 | 0.068 | – | – | – | – | – | – | –
GCA (UniProt P28676) | – | 0.124 | – | – | -0.048 | – | -0.139 | 0.168 | – | – | -0.016 | – | -0.035 | – | – | – | – | -0.038 | -0.253 | -0.197
GBA2 (UniProt Q9HCG7) | – | 0.12 | -0.01 | 0.099 | -0.21 | 0 | -0.076 | 0.025 | 0.033 | 0.001 | -0.046 | -0.032 | 0.073 | – | -0.098 | -0.052 | 0.079 | -0.004 | 0.013 | 0.2
DUSP22 isoform 2 (UniProt Q9NRW4) | 0.134 | -0.109 | -0.016 | – | 0.006 | -0.033 | -0.125 | 0.052 | 0.009 | – | 0.034 | -0.079 | -0.066 | -0.085 | 0.043 | – | – | 0.18 | -0.11 | -0.101
